Screening results (PubChem)
PNC inhibitor: High Content Assay for Compounds that inhibit the Assembly of the Perinucleolar Compartment; activity change (PNC), negative = inhibition, % at 10 µM; PC3M PTB-GFP, PNC prevalence imaging, 16 h; hits give low values; 140,000 compounds, 3.1% hits; AID 2417, 2010;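 active means readout at or below -70, meaning at least 70% loss of cells showing the perinucleolar compartment, a nuclear body marking cancer cells; inconclusive means readout between -30 and a set limit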;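 further: plate controls were DMSO wells for no effect and camptothecin positive control wells for full effect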
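PC3M cells stably expressing PTB-GFP, 750–1000 cells/well, treated 16 h at 37 °C with compound (23 nl of library stock), in duplicate. After paraformaldehyde fixation and Hoechst stain, imaged at 20x; PNC prevalence scored by image analysis.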
IMPase inh: qHTS Assay for Identifying the Cell-Membrane Permeable IMPase Inhibitors; Inositol monophosphatase 1 (Rattus norvegicus), P97697; CHO-M1 cells, IP1 accumulation, HTRF TR-FRET ratio; inhibition (IP1 accumulation), % at 46.1 µM; 120,000 tested, under 10 active; AID 901, 2007; active means well fitted curve in the direction sought with a large enough effect in the signal ratio, not every such curve was filed as active; inconclusive means small, poorly fitted or top-dose-only effect, or a change in a side signal; inactive means no such curve, though single readings can be large or run the other way; the % refers to the signal ratio;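 further: cells stimulated with carbachol in lithium chloride buffer; plate controls were DMSO basal wells for no effect and reference inhibitor wells for full effect; higher means more IMPase inhibition seen as more IP1 and lower FRET ratio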
Target sequence (P97697 whole entry, looked up): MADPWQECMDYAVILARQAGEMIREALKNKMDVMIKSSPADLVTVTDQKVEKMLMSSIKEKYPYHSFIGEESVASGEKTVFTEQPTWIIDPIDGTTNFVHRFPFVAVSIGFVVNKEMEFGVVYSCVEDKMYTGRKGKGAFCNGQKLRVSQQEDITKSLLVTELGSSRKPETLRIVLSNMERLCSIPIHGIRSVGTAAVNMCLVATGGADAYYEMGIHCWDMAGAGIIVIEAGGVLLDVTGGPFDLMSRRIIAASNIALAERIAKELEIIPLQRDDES
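CHO-M1 cells (CHO stably expressing M1 receptor), compound up to 46 uM final, stimulated with carbachol (50 uM as added) in buffer with 50mM LiCl, pH 7.4, 30 min at 37C. Cytosolic IP1 read by TR-FRET; AC50 from Hill fits.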
HPGD block: qHTS Assay for Inhibitors of HPGD (15-Hydroxyprostaglandin Dehydrogenase); AID 894, 2007; Potency, µM, for the others: top-dose activity change, negative = inhibition, hits mostly inhibitors; 15-hydroxyprostaglandin dehydrogenase [NAD(+)] (Homo sapiens), P15428; purified HPGD, NADH fluorescence kinetic, PGE2 substrate; 150,000 compounds, 4.3% hits; further: potency means the concentration at half of the fitted maximal effect
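20 nM HPGD preincubated 15 min at room temperature with compound in 50 mM Tris-HCl pH 8, 0.01% Tween 20. Started with 1 mM NAD+ and 30 uM prostaglandin E2; NADH fluorescence (360/450 nm) read 5 times over 30-s intervals, last minus first.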
ALDH1A1 inh: qHTS Assay for Inhibitors of Aldehyde Dehydrogenase 1 (ALDH1A1) | Aldehyde dehydrogenase 1A1 (Homo sapiens), P00352 | Purified ALDH1A1, NADH fluorescence, propionaldehyde substrate | Potency, µM (doses to about 75.3 µM), inactives show top-dose activity, negative = inhibition, most hits filed as inhibitors | 220,000 compounds, 7.3% hits;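 further: potency means the concentration at half of the fitted maximal effect; plate controls were no enzyme wells and a reference inhibitor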
Target sequence (P00352 whole entry, looked up): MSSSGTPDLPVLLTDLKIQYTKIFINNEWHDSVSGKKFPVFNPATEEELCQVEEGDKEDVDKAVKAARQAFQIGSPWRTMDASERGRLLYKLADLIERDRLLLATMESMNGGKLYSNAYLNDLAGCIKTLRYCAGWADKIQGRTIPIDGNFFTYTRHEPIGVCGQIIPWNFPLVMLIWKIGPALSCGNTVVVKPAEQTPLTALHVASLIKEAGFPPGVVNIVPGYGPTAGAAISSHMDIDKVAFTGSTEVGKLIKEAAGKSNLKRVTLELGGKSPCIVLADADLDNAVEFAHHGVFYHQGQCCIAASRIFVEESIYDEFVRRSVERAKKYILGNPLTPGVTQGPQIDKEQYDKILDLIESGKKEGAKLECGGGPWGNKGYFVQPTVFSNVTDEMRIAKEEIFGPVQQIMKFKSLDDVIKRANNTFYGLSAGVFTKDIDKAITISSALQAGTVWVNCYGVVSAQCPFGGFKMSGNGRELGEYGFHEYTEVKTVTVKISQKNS
LMNA splice mod: qHTS Assay for Modulators of Lamin A Splicing. 200,000 compounds, 0.01% hits. HeLa LMNA splicing GFP/RFP minigene ratio, 48 h. Potency, µM (doses to about 46.1 µM), for inactives: at the highest dose ratio change, negative = inhibition, usual class: inhibitors; active means well fitted inhibition curve with a large enough effect in the signal ratio, with a control signal flat, not every such curve was filed as active; inconclusive means small, poorly fitted or top-dose-only effect, or effect the other way, or a change in a side signal; the % refers to the signal ratio; further: potency means the concentration at half of the fitted maximal effect
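Read-out is the ratio of GFP to DsRed2 object intensity, acquired by 488 nm laser-scanning cytometry on HeLa lamin A-EGFP minigene reporter cells. Compound incubation 48 hrs at 37 °C in Opti-MEM with 2% FBS; DMSO 0.5% final.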
Luc counter: Counterscreen for Luciferase (Kinase-Glo TM) Inhibition; Potency, µM (series often up to 38.3 µM), for inactives: at the top dose activity change, negative = inhibition, hits mostly inhibitors; 200,000 compounds, 0.28% hits; Kinase-Glo luciferase, ATP luminescence, 8 min; Luciferin 4-monooxygenase (Photuris pensylvanica), Q27757; AID 1379, 2008; active means well fitted inhibition curve with a large enough effect; inconclusive means small, poorly fitted or top-dose-only effect; further: potency means the concentration at half of the fitted maximal effect; nearly all actives have a fitted effect of over 60% in size
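Compound is pinned into ATP-containing buffer (10 uM ATP, imidazole pH 7.2, 7 mM MgCl2). Kinase-Glo luciferase reagent is then added. Light output is recorded following an 8-min room-temperature incubation.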
Active calls of the source: *; ? = inconclusive; · = no result given; ! = not confirmed by another sample; [ ] = remark or other dose. This is a sample that favours compounds with a hit; in the whole collection about 10% have one here. Unless noted, the call rests on the fitted dose curve; in most records, active means well fitted inhibition curve with a large enough effect (not every such curve was filed as active); inconclusive means small, poorly fitted or top-dose-only effect, or another doubt; inactive means no such curve, though single readings can be large or run the other way. Unless noted, on the % scale 0 is the no-effect control and ±100 the full control effect.

SMILES	PNC inhibitor	IMPase inh	HPGD block	ALDH1A1 inh	LMNA splice mod	Luc counter
CCC(=O)[C@]12O[C@@]3(C4C(=O)OCCC41)N(Cc1ccccc1)C(C)=C(C(=O)OC)C(c1ccccc1)N3C2=O (some centres undefined)	·	·	·	-5%[13.5 µM]	·	·
Cc1ccc(NC(=O)c2cc(N3C(=O)CCC3=O)ccc2N2CCOCC2)cc1	·	·	·	-1%	19%[46 µM]	0%
O=c1cc(-c2ccc(O)cc2)oc2cc(O)ccc12	·	·	?	?	·	-17%
COc1c(C=O)c(=O)[nH]c2c(OC)cccc12	·	·	-20%	?	·	-2%
COCCNC(=O)c1ccc(N2CCCCC2)c(NS(=O)(=O)c2ccc(C)cc2)c1	31	8	-19%	8.9µM*	-4%	0%
CC(C)[C@@H](CC(=O)N[C@@H]1CCCC[C@H]1C(=O)N[C@H](CC(=O)N[C@@H](CCC(=O)O)CC(=O)O)Cc1c[nH]c2ccccc12)NC(=O)C[C@H](Cc1ccccc1)NC(=O)[C@@H]1CNCC[C@H]1N	·	·	-9%	-6%	·	0%
Cc1ccc(N/N=C2\CC(=O)c3ccccc32)cc1Cl	·	·	·	25µM*	·	·
Cn1cc(/C=C2\SC(=O)NC2=S)c2ccccc21	·	·	·	1.4µM*	·	-5%
CC[C@@H](c1ccccc1)n1c(=O)n2n(c1=O)[C@H]1[C@H](O)[C@H]3O[C@@H]3/C(=N/OC/C=C(\C)CCC=C(C)C)[C@@H]1CC2	·	·	·	-3%[13.5 µM]	·	·
Cc1oc(-c2ccc(Cl)cc2)nc1Cn1c(=O)cc(C)c2c(C)nn(-c3ccccc3)c21	·	·	·	·	-7%[46 µM]	·
C=CCOC(=O)N[C@H](c1cccc(C(F)(F)F)c1)C(C(C)=O)C(C)=O	·	·	-19%	10%	·	4%
CC(C)(C)C1CCC2(CC1)CCN(CCCN1CCOCC1)CC2	·	·	1%	-6%[13.5 µM]	·	-2%[7.66 µM]
CCOC(=O)c1cc(C)nc(SC)c1C#N	·	·	·	40µM*	·	·
COc1ccc(NC2=C(Cl)C(=O)N(c3ccccc3)C2=O)c(OC)c1	·	·	·	?	-24%[46 µM]	2%
COc1cc(C(=O)CSc2nncn2C)cc(OC)c1OC	-111*	2	-20%	13µM*	7%	4%
COc1ccc2nc3oc(C(=O)N4CCN(c5cccc(Cl)c5)CC4)cc3cc2c1	-87*	11	176%	178%	-9%	2%
CCCCc1nc2c(c3c1C[C@H](C)OC3)CN(C(=O)N[C@@H](C)c1ccccc1)CC2	·	·	-7%	15%[13.5 µM]	9%[9.22 µM]	0%[7.66 µM]
COc1cc(OC)c(NC(=O)CCc2ccccc2)cc1Cl	-30	1	16µM*	-6%	13%	-1%
CCCCSc1nnc(-c2ccccc2N)c(=O)[nH]1	?	2	-10%	1.6µM*	1%	-1%
COc1ccc(NC(=S)NCC2CCCO2)c(C)c1 (centres undefined)	10	·	-28%	-7%	3%	-3%
N#Cc1cn(-c2ccccc2)nc1-c1ccc2c(c1)OCCO2	-100*	5	-9%	-6%	0%	0%
COc1ccc(-c2cc(C(F)(F)F)nc(SCC(=O)Nc3ccc(C(C)=O)cc3)n2)cc1	·	3	·	·	·	·
CC(C)Cn1c(-c2ccco2)csc1=Nc1cccnc1	-29	2	-15%	13µM*	17%	-3%
NC(N)=NC(N)=Nc1ccccc1 (tested in a mixture with another compound)	·	·	-6%	-10%[13.5 µM]	·	0%[7.66 µM]
NC(=S)N/N=C/c1ccc(-c2cccc([N+](=O)[O-])c2)o1	11	3	16µM*	?	?	-4%
SMILES	PNC inhibitor	IMPase inh	HPGD block	ALDH1A1 inh	LMNA splice mod	Luc counter
CC(=O)O[C@]1(C(C)=O)CC[C@H]2[C@@H]3C=C(Cl)C4=CC(=O)CC[C@]4(C)[C@H]3CC[C@@]21C	-1	·	-7%	?	?	2%
Nn1cnn(Cc2ccccc2)c1=S	29	12	20µM*	25µM*	-3%	2%
COc1ccccc1OCC(=O)Nc1nnc(-c2ccco2)s1	37	-28	-22%	7.1µM*	-4%	-1%
Cn1c(C(=O)N2CCCC2)cc2c(=O)n(C)c3ccccc3c21	-2	2	22µM*	-2%	-5%	18%
COC(=O)NC(CC(C)=O)c1ccc2c(c1)OCO2 (centres undefined)	·	·	·	9%[13.5 µM]	·	·
N/C(CC(=O)Nc1cc(C(F)(F)F)ccc1Cl)=N\O	·	·	-4%	28µM*!	·	-2%[7.66 µM]
CC(=O)OC[C@@H]1O[C@H](C/C=N\O[C@@H](C)c2cn([C@H]3COC[C@H]3O)nn2)C=C[C@@H]1OC(C)=O	·	·	·	11%[13.5 µM]	·	·
Cc1ccc2nc(NC(=S)NC(=O)c3ccc(OC(C)C)cc3)sc2c1	15	3	10µM*	19µM*	?	3%
O=C1/C(=C\c2ccco2)SC(=S)N1c1ccccc1	-5	·	-19%	8.9µM*	1%	0%
O=C(c1cccc([N+](=O)[O-])c1)n1nc(-c2ccccc2)nc1NCc1ccccc1	?	-9	·	-11%	-9%	·
CC1(C)Cc2c(sc3c2c(=N)n(Cc2ccco2)c(=O)n3Cc2ccccc2)CO1	-17	-7	-8%	?	18%	3%
CCOc1ccc(/C=C/C(=O)c2ccccc2)cc1	·	·	·	-1%	·	·
COc1ccc(C(NC(=O)/C=C/c2ccco2)c2ccc(OC)c(OC)c2)cc1 (centres undefined)	1	11	?	20µM*	?	-5%
C[C@@H]1NC(=O)[C@@H](C)COC(=O)[C@H](C)NC(=O)[C@@H](C)COC1=O	·	·	·	15%[13.5 µM]	·	·
Cc1ccc(N=Cc2nc(-c3ccco3)oc2O)cc1	-28	8	-21%	?	8%	4%
CC(NS(=O)(=O)c1ccccc1)C(=O)NCc1ccco1 (centres undefined)	?	5	?	24µM*	15%	-3%
O=C(O)C1CC(C2CCCCN2)CN2CCCCC12 (centres undefined)	·	·	-1%	5%	-4%	-1%
CC(=O)N1CCC2(CCN(Cc3ccc(C#N)cc3)CC2)CC1	·	·	-5%	7%	·	-7%
COCCCNC(=O)C1CCN(C(=O)c2cc3sccc3n2Cc2ccc(F)cc2)CC1	-13	-7	-1%	10µM*	-4%	-4%
C=CCNC(=O)c1ccc(CNS(=O)(=O)c2ccc(NC(C)=O)cc2)cc1	26	6	20µM*	-5%	9%	-1%
COc1cccc(Nc2sc(C(=O)c3ccc(F)cc3)c(N)c2C(=O)NCc2ccc(C)cc2)c1	·	·	·	·	-9%[46 µM]	·
N#CC1=C(SCC(=O)Nc2cccc3cccnc23)NC(=O)C(C#N)C12CCCCC2 (centres undefined)	20	13	-13%	8.9µM*	?	0%
CN(c1ccccc1)S(=O)(=O)c1ccc(NC(=S)NC(=O)C2CC2)cc1	0	·	-7%	?	?	-4%
COc1cccc(OCC(=O)Nc2ccccc2-c2ccccc2)c1	·	·	·	20µM*	·	-1%
